Measurements: PubChem BioAssay (NCI)
About 83,000 compounds went through this panel and 20% of them were active in at least one assay; those are over-represented in the sample as a whole.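 48-hour exposure, single concentration, 96-well plates; percent growth endpoint where 0 means no net growth. Active: below 10.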 Active and inactive are the calls of the source.

How the values were obtained:
Experiment in all cases: NCI-60 one-dose screen, 48 h (100 = growth as untreated, 0 = no growth, -100 = all killed)
Conditions in all cases: 10 µM unless noted
SK-MEL-2 melanoma = tested on: SK-MEL-2 melanoma
EKVX NSCLC = tested on: EKVX NSCLC
SN12C renal = tested on: SN12C renal
UO-31 renal = tested on: UO-31 renal
TK-10 renal = tested on: TK-10 renal
ACHN renal = tested on: ACHN renal
CAKI-1 renal = tested on: CAKI-1 renal
A498 renal = tested on: A498 renal
CCRF-CEM leukemia = tested on: CCRF-CEM leukemia
MOLT-4 leukemia = tested on: MOLT-4 leukemia

Measured: growth

O=C(NNC(=O)c1ccc(NC(=O)c2ccccn2)cc1)Nc1ccc([N+](=O)[O-])cc1
inactive: SK-MEL-2 melanoma 106% | EKVX NSCLC 102% | SN12C renal 96.6% | UO-31 renal 75.8% | TK-10 renal 101% | ACHN renal 95.5% | CAKI-1 renal 91.6% | A498 renal 104% | CCRF-CEM leukemia 103% | MOLT-4 leukemia 103%

O=C(CN1C(=O)S/C(=C\c2ccccc2)C1=O)Nc1ncc(Cc2ccccc2Cl)s1
inactive: SK-MEL-2 melanoma 102% | EKVX NSCLC 108% | SN12C renal 102% | UO-31 renal 75.1% | TK-10 renal 103% | ACHN renal 92% | CAKI-1 renal 78.2% | A498 renal 112% | CCRF-CEM leukemia 97.7% | MOLT-4 leukemia 85.9%

O=C1/C=C/[C@@H](O)[C@@H]2C[C@@H](O)C[C@H]2/C=C/CCC[C@H](CCc2ccccc2)O1
inactive: SN12C renal 11.8% | UO-31 renal 14.7% | CCRF-CEM leukemia 13.1%
active: SK-MEL-2 melanoma -8.8% | EKVX NSCLC 8.4% | TK-10 renal -26% | ACHN renal 7.03% | CAKI-1 renal -8.69% | A498 renal -28.2% | MOLT-4 leukemia 9.48%

O=C(N/N=C/c1ccc(Cl)cc1)c1[nH]c2ccc(Cl)cc2c1-c1ccccc1
inactive: EKVX NSCLC 40.7% | SN12C renal 28.1% | UO-31 renal 24.7% | TK-10 renal 51.8% | ACHN renal 28.4% | CAKI-1 renal 20.9% | A498 renal 36.2% | CCRF-CEM leukemia 19.3% | MOLT-4 leukemia 33.7%
active: SK-MEL-2 melanoma -9.34%

CSc1nc2ccccc2cc1/C=C1/C=C(c2ccccc2)NC1=O
inactive: SK-MEL-2 melanoma 81% | EKVX NSCLC 84.9% | SN12C renal 94.1% | UO-31 renal 91.9% | TK-10 renal 123% | ACHN renal 102% | CAKI-1 renal 77.9% | A498 renal 69.9% | CCRF-CEM leukemia 68.8% | MOLT-4 leukemia 36.3%

COc1cc(NS(=O)(=O)c2ccc(-c3cnc(C4CC4)o3)cc2)ccc1F
active: A498 renal -6.34%
inactive: SK-MEL-2 melanoma 54.2% | EKVX NSCLC 33% | SN12C renal 41.1% | UO-31 renal 37.1% | TK-10 renal 43.8% | ACHN renal 37.3% | CAKI-1 renal 35.4% | CCRF-CEM leukemia 19.5% | MOLT-4 leukemia 31.9%

CC1(C)COB(OCC(C)(C)COB2OCC(C)(C)CO2)OC1
inactive: SK-MEL-2 melanoma 113% | EKVX NSCLC 104% | SN12C renal 104% | UO-31 renal 87.7% | TK-10 renal 102% | ACHN renal 108% | CAKI-1 renal 102% | A498 renal 100% | CCRF-CEM leukemia 101% | MOLT-4 leukemia 108%

O=C1NC2(Nc3ccccc31)C(=O)Nc1c(Cl)cc(Cl)cc12 (stereo not given)
inactive: SK-MEL-2 melanoma 119% | EKVX NSCLC 98.8% | SN12C renal 106% | UO-31 renal 78.5% | TK-10 renal 206% | ACHN renal 107% | CAKI-1 renal 85.1% | A498 renal 106% | CCRF-CEM leukemia 103% | MOLT-4 leukemia 93%

COc1ccc(/C=N/NC(=O)c2ccc(-n3cc(-c4ccccc4)nn3)cc2)cc1OC
inactive: SK-MEL-2 melanoma 108% | EKVX NSCLC 102% | SN12C renal 103% | UO-31 renal 108% | TK-10 renal 113% | ACHN renal 98% | CAKI-1 renal 81% | A498 renal 100% | CCRF-CEM leukemia 99.2% | MOLT-4 leukemia 95.6%

CC(C)(Sc1cc(C(C)(C)C)c(O)c(C(C)(C)C)c1)Sc1cc(C(C)(C)C)c(OC(=O)CCCC(=O)O)c(C(C)(C)C)c1
inactive: SK-MEL-2 melanoma 76% | EKVX NSCLC 53.5% | SN12C renal 41.4% | UO-31 renal 38% | TK-10 renal 74.2% | ACHN renal 47% | CAKI-1 renal 59% | A498 renal 60.2% | CCRF-CEM leukemia 43.5% | MOLT-4 leukemia 36.9%

COc1cc(-c2nccc3[nH]c(-c4ccc5cc[nH]c5c4)nc23)cc(OC)c1OC
active: ACHN renal 2.78% | A498 renal -2.61% | CCRF-CEM leukemia 5.28%
inactive: SK-MEL-2 melanoma 15.2% | EKVX NSCLC 30.9% | SN12C renal 30.9% | UO-31 renal 13.6% | TK-10 renal 10.7% | CAKI-1 renal 29.7% | MOLT-4 leukemia 18.5%

COc1ccc(Nc2ncc(Br)c(NCCCNC(=O)C3CCCC3)n2)cc1
active: UO-31 renal -30.8% | CAKI-1 renal 9.48%
inactive: SK-MEL-2 melanoma 63.6% | EKVX NSCLC 47.3% | SN12C renal 22% | TK-10 renal 23.3% | ACHN renal 19.8% | A498 renal 54.6% | CCRF-CEM leukemia 27.1% | MOLT-4 leukemia 19.5%

O=C(CSc1nc2ccc([N+](=O)[O-])cc2[nH]1)Nc1ccc([N+](=O)[O-])cc1
active: SK-MEL-2 melanoma -5.26% | SN12C renal 9.04% | UO-31 renal 9.43% | A498 renal -6.66% | MOLT-4 leukemia 5.72%
inactive: EKVX NSCLC 20.3% | TK-10 renal 31.8% | ACHN renal 21.4% | CAKI-1 renal 12.7% | CCRF-CEM leukemia 16.8%
